Read-out in assay [1]: organic anion transporter (SLCO1B1), SLCO1B1 (gene 10599)
Nature of the assay: CLD_SLCO1B1_48hr: CellzDirect (CLD) Gene Expression Assay for organic anion transporter (SLCO1B1) at 48 hours (AID 2283707). A digest of the protocol:
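SLCO1B1 transcript quantified by qNPA with chemiluminescent readout after 48 h of once-daily chemical exposure. Cultured human primary hepatocytes came from two donors, with 0.2% DMSO vehicle; positive-direction fitting against DMSO, cytotoxicity flagged by morphology.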

Read-out in assay [2]: xenobiotic metabolism (CYP1A2), CYP1A2 (gene 1544)
The assay can be described thus: CLD_CYP1A2_48hr: CellzDirect (CLD) Gene Expression Assay for xenobiotic metabolism (CYP1A2) at 48 hours (AID 2283703). Summed up:
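Cytotoxicity was flagged yes/no from morphology, while CYP1A2 transcript induction was detected by qNPA chemiluminescence after a 48-hour exposure. Human primary hepatocyte cultures from separate donors received fresh dosing solutions daily over two days, with 0.2% DMSO as vehicle and baseline.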

A short description of assay [3]: STM_H9_OrnithineISnorm_perc: Stemina devTOX quickPredict H9 human embryonic stem cell (hESC)-based Assay for Ornithine (ORN) Metabolite Biomarker, Normalized (AID 2283712; active = hit-call score of the fitted dose curve at least 0.9, where 1 is the maximum; inactive = score below 0.9;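 note: ornithine released into spent medium during last day measured by mass spectrometry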). A digest of the protocol: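 Ornithine secreted by H9 hESCs after 72h compound treatment (daily media/compound renewal) was quantified in final-day media by UPLC-HRMS. Values are isotope-standard-normalized, expressed relative to 0.1% DMSO, fitted in positive direction.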

The nature of assay [4]: Tanguay_ZF_120hpf_ActivityScore_legacy: (Legacy) Oregon State University Tanguay Lab 120 Hour Post-fertilization zebrafish Assay Score for Activity (AID 2283742).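 For AC50: dechorionated Tropical 5D wild-type zebrafish embryos held singly per well.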 A digest of the protocol: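 Dechorionated 5D embryos, one per well, static exposure 6–120 hpf, 28C, sealed and dark; final DMSO 0.64% (vol/vol). Brightfield binary scoring of mortality plus 18 endpoints; gain-of-signal fit versus DMSO baseline.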

Assay [5] is described as follows: STM_H9_OrnCyssISnorm_ratio: Stemina devTOX quickPredict H9 human embryonic stem cell (hESC)-based Assay for Ornithine (ORN):Cystine (CYSS) Ratio (AID 2283714). A digest of the protocol: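 UPLC-HRMS of spent media: ORN/CYSS ratio of internal-standard-normalized percentages, DMSO (0.1%) baseline. Pluripotent H9 hESCs, 72h exposure, daily re-dosing with fresh media; last 24h media collected.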

Assay [6] concerns Thyroperoxidase (TPO), gene 445522. The assay can be described thus: CCTE_Simmons_GUA_TPO: CCTE's Guaiacol Assay for Thyroperoxidase (TPO) Inhibition, Simmons Lab (AID 2283750). Summed up: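 Porcine thyroid microsomes (25 ug) in 200mM potassium phosphate, preincubated 30 s at 37C with compound (8 concentrations, 5 nM–87.5 uM) and 35mM guaiacol; 1mM H2O2 starts reaction. Absorbance change at 450nm over first 80 s; loss of signal versus DMSO, three replicates.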

Read-out in assay [7]: glucuronosyltransferase (UGT1A1), UGT1A1 (gene 54658)
The assay can be described thus: CLD_UGT1A1_48hr: CellzDirect (CLD) Gene Expression Assay for glucuronosyltransferase (UGT1A1) at 48 hours (AID 2283709).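 Note: actives increase expression relative to DMSO so potency refers to induction.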 Summed up: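 Quantitative nuclease protection assay (chemiluminescent) for UGT1A1 mRNA at 48 h in human hepatocyte cultures from two donors, redosed daily with fresh solutions. Induction fitted relative to 0.2% DMSO; phase-contrast morphology annotated cytotoxicity.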

Assay [8] can be described thus: ArunA_CellTiter_hNC: Viability Assessment in the ArunA Biomedical's Oris Neural Crest (hNC) Cell Migration Assay (AID 2283752). A digest of the protocol:
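Seed 60,000 hNC cells per well onto Matrigel in basal growth medium containing LIF and bFGF. Incubate 16 h at 37C. Replace with test medium containing chemical for 72 h, then assess viability by CellTiter Aqueous One.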

Assay [9] in a line: ArunA_CellTiter_hNP: Viability Assessment in the ArunA Biomedical's Oris Neural Crest (hNC) Cell Migration Assay (AID 2283753). A digest of the protocol: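 Viability read with CellTiter 96 Aqueous One after 72 h chemical exposure of human hNP1 neuroprogenitors, which were plated on Matrigel in LIF/bFGF medium 16 h beforehand. Endpoint fitted in positive direction relative to DMSO.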

A short description of assay [10]: ArunA_Migration_hNP: ArunA Biomedical's Oris Neuroprogenitor (hNP) Cell Migration Assay (AID 2283754). As for the experimental part:
ArunA_Migration_hNP is a cell-based, single-readout assay that uses human H9-derived neuroprogenitor stem cells (hNP1). Measurements were taken 72 hours after chemical dosing in a 96-well plate.ArunA_Migration_hNP is an assay component measured from the ArunA_Migration_hNP assay. It is designed to make measurements of cell migration, a form of distribution reporter, as detected with fluorescence intensity signals by HCS Fluorescent Imaging technology. Data from the assay component ArunA_Migration_hNP was analyzed at the endpoint, ArunA_Migration_hNP, in the positive analysis fitting direction relative to DMSO as the negative control and baseline of activity. […]
To assess the hNP and hNC migration and cell titer endpoints, 60,000 cells per well were plated onto Matrigel in basal growth medium with LIF and bFGF in a 96-well plate format. […] Cell viability in the detection zone was quantitated using a Flexstation3 microplate reader (ex494 nm/em 517 nm). Corresponding cell titer endpoints were assessed for the hNP and hNC cells using the Promega CellTiter Aqueous One Solution Cell Proliferation Assay (Cat no. G3581; CellTiter 96). Finally, to gain insight into the mechanisms by which cells migrate into the detection zone, Ki-67 expression was quantified for 10 additional chemicals in the hNP and hNC systems. […]

The values that follow come from PubChem BioAssay (EPA / NIEHS).

“And” between values parts separate entries of the source, which are not always exact repeats. Equal values may be shown once. Results filed as inconclusive are left out. Some compounds were tested as several samples or in several runs, with calls that do not always agree. The source made the active and inactive calls. Rule for the calls, unless noted: active = hit-call score of the fitted dose curve at least 0.9, where 1 is the maximum; inconclusive = response in the unintended direction; inactive = score below 0.9.

Take `CCC(O)=C1C(=O)CC(C(=O)O)CC1=O` (configuration not stated): the outcome in assay [1] was inactive.

On to `OB(O)O`, for which the molecule was classed as inactive in assay [2], in assay [1], in assay [3] and in assay [4].

With `CCOC(=O)C(C)Oc1ccc(Oc2cnc3cc(Cl)ccc3n2)cc1` (configuration not stated), the molecule was called inactive in assay [1], in assay [3] and in assay [4].

In the case of `CCCCOC(=O)C(C)Oc1ccc(Oc2ccc(C(F)(F)F)cn2)cc1` (configuration not stated), the molecule was called inactive in [1], in [3], in assay [5] and in assay [4].

Take `COC(=O)c1cccc(C)c1S(=O)(=O)NC(=O)Nc1nc(OCC(F)(F)F)nc(N(C)C)n1`: the molecule was called inactive in [1].

One may read the AC50 as the concentration at which the activity in the assay is half-maximal. Take `c1ccc(Nc2ccccc2)cc1`: the molecule was called inactive in [1]. In addition, the AC50 in assay [4] was 30.3 µM (active).

In the case of `CCCN(CCC)C(=O)SCC`, the outcome in [1] and in [4] was inactive.

For the molecule `CSC(=O)c1cccc2nnsc12`, the molecule was classed as inactive in [1], in assay [4] and in [6]. Further, the values for the AC50 in assay [3] and in assay [5] were 80.2 µM (active) and 78.6 µM (active), respectively.

Consider `COC(=O)CSc1cc(N=c2sc(=O)n3n2CCCC3)c(F)cc1Cl`, for which the result in assay [1] and in assay [4] was inactive. In addition, the values for the half-maximal activity concentration (AC50) in assay [7], in assay [3] and in assay [5] were 5.72 µM (active), 78.8 µM (active) and 80 µM (active), respectively.

As to `CC(C)(c1ccc(O)cc1)c1ccc(O)cc1`, the outcome in [1], in assay [5], in [8], in assay [9] and in [10] was inactive. Also, the half-maximal activity concentration (AC50) in [3] was 67.3 µM (active); in assay [4] it was 45 µM (active) and 33.6 µM (active) and 35.6 µM (active).

Regarding `C[C@]12C[C@H](O)[C@H]3[C@@H](CCC4=CC(=O)CC[C@@]43C)[C@@H]1CC[C@@H]2C(=O)CO`, the AC50 was 77 µM (active) in assay [3] and 93.8 µM (active) in assay [5]. In addition, the call in [4] was inactive.

For the molecule `CCCCC(CC)COC(=O)c1ccccc1C(=O)O` (configuration not stated), the result in assay [1] and in [4] was inactive. In addition, the concentration at half-maximal activity (AC50) in assay [3] was 341 µM (active); in [5], 283 µM (active).

Turning to `CCN(CC)C(=O)c1cccc(C)c1`, in assay [4], the outcome was inactive.

Consider `CC(C)CCCCCCc1ccc(O)cc1`, for which the AC50 in assay [3] was 73.4 µM (active); in [5], 75.7 µM (active); in assay [8], 5.59 µM (active); in assay [9] it was 9.76 µM (active); in [10], 17 µM (active). Further, the result in assay [4] was inactive.

As for `O=C(c1ccc(O)cc1O)c1ccc(O)cc1O`, the AC50 in assay [3] is 51.1 µM (active). The outcome in [4] was inactive.

Consider `CC(=O)S[C@@H]1CC2=CC(=O)CC[C@]2(C)[C@H]2CC[C@@]3(C)[C@@H](CC[C@@]34CCC(=O)O4)[C@H]12`, for which the molecule was called inactive in assay [4].

In the case of `CCCCOCCOCCOCc1cc2c(cc1CCC)OCO2`, the AC50 in [4] was 4.35 µM (active).

`CCN(Cc1c(F)cccc1Cl)c1c([N+](=O)[O-])cc(C(F)(F)F)cc1[N+](=O)[O-]`: the half-maximal activity concentration (AC50) in assay [3] is 17.2 µM (active). Besides, the result in [5] and in [4] was inactive.

As for `O=C(O)c1ccccc1`, the result in [4] was inactive.

Turning to `COC(=O)c1ccc(I)cc1S(=O)(=O)NC(=O)Nc1nc(C)nc(OC)n1`, the outcome in assay [3] and in [4] was inactive.

As to `CCCCCOC(=O)COc1cc(N2C(=O)C3=C(CCCC3)C2=O)c(F)cc1Cl`, the half-maximal activity concentration (AC50) in [3] is 0.104 µM (active). Besides, the outcome in [5] and in assay [4] was inactive.

For `O=C(Nc1ccc([N+](=O)[O-])cc1Cl)c1cc(Cl)ccc1O`, the outcome in assay [3], in assay [5] and in [4] was inactive.

As to `C#C[C@]1(O)CC[C@H]2[C@@H]3CCC4=CC(=O)CC[C@@H]4[C@H]3CC[C@@]21CC`, the outcome in assay [4] was inactive.

Regarding `CCCN(CCC)c1c([N+](=O)[O-])cc(C(F)(F)F)c(N)c1[N+](=O)[O-]`, the outcome in assay [3] and in assay [4] was inactive.

As for `CC(=O)[C@H]1CC[C@H]2[C@@H]3CCC4=CC(=O)CC[C@]4(C)[C@H]3CC[C@]12C`, the result in assay [4] was inactive.

For the molecule `C=CCOC(Cn1ccnc1)c1ccc(Cl)cc1Cl` (configuration not stated), the outcome in assay [3] was inactive. The AC50 in assay [4] was 11.7 µM (active).

With `C[C@]12CC[C@@H]3c4ccc(O)cc4C[C@@H](CCCCCCCCCS(=O)CCCC(F)(F)C(F)(F)F)[C@H]3[C@@H]1CC[C@@H]2O` (some centres not stated), the molecule was classed as inactive in [4].

With `CCCCCCC(C)OC(=O)COc1nc(F)c(Cl)c(N)c1Cl` (configuration not stated), the call in assay [4] was inactive.

Turning to `O=C(c1ccccc1)C1CCCCC1`, the molecule was classed as inactive in assay [4].

Take `S=C(S)NCCNC(=S)S.[Mn+2].[S-]C([S-])=NCCN=C([S-])[S-].[Zn+2]`: the result in [3], in assay [5] and in [4] was inactive. Moreover, the concentration at half-maximal activity (AC50) is 0.00112 µM (active) in assay [4], 9.92 µM (active) in assay [8] and 83.4 µM (active) in assay [9].

For the molecule `O=C(O)C1(C(=O)Nc2ccc(Cl)cc2Cl)CC1`, the outcome in [3] was inactive. Further, the results for the concentration at half-maximal activity (AC50) in assay [5] and in assay [4] were 9.92 µM (active) and 19.6 µM (active), respectively.

Regarding `CCOC(=O)c1ccc(O)cc1`, the call in assay [4] was inactive.

Take `CCCCC(CC)CN1C(=O)C2C3C=CC(C3)C2C1=O` (configuration not stated): the result in assay [4] was inactive.

Regarding `c1ccc2[nH]c(-c3cscn3)nc2c1`, the molecule was classed as inactive in assay [4].

`CCOC(=O)C(C)Oc1ccc(Oc2nc3ccc(Cl)cc3o2)cc1` (configuration not stated): the result in [4] was inactive.

`Cc1nn(C)c(Oc2ccccc2)c1C=NOCc1ccc(C(=O)OC(C)(C)C)cc1`: the AC50 is 0.0118 µM (active) in assay [3], 0.0589 µM (active) in assay [5] and 2.45 µM (active) in [4].

On to `N#CSCSc1nc2ccccc2s1`, for which the values for the AC50 in [3], in assay [5] and in assay [4] were 17.2 µM (active), 16.4 µM (active) and 0.11 µM (active), respectively.

`CCOC(=O)COc1cc(-n2ncc(C(F)(F)F)c(C)c2=O)c(F)cc1Cl`: in assay [4], the molecule was called inactive.

As to `CC(C)(C)[C@@H](O)[C@@H](Cc1ccc(Cl)cc1)n1cncn1`, the outcome in assay [3] and in [4] was inactive. Further, the AC50 in [5] was 88.7 µM (active).

As to `N[C@@H](Cc1cc(I)c(Oc2ccc(O)c(I)c2)c(I)c1)C(=O)O`, the result in assay [3], in [5] and in [9] was inactive. Also, the AC50 in [4] was 0.287 µM (active); in [6], 13.1 µM (active); in assay [8], 33 µM (active).
